The values below come from PubChem BioAssay (NCATS).

The target in test [1] is D(1A) dopamine receptor (Homo sapiens) (UniProt P21728). Description: HTS Assay for Allosteric Agonists of the Human D1 Dopamine Receptor: Primary Screen for Agonists (AID 488981). Further: potency means the concentration at half of the fitted maximal effect. On activation: 0% is about no effect. The gist of the method:
(§1)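 Tetracycline-induced HEK293 Trex D1 cells with forced coupling to calcium, loaded with no-wash calcium dye; kinetic fluorescence read 180 s after compound addition for agonism, then a further 180 s after an EC20 dopamine challenge for potentiation.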

The target is the same in test [2]. The test is described as follows: HTS Assay for Allosteric Agonists of the Human D1 Dopamine Receptor: Primary Screen for Potentiators (AID 488982). Further: 0% is about no effect. The gist of the method: as §1
For test [3] the target is unchanged. Description: HTS Assay for Allosteric Agonists of the Human D1 Dopamine Receptor: Primary Screen for Antagonists (AID 488983).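 Further: calcium flux response to an EC80 dopamine challenge measured with no-wash dye; on the % scale 0 is the no-effect control and ±100 the full control effect; nearly all actives have a fitted effect of over 65% in size.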 Put shortly:
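Tetracycline-induced HEK293 T-REx cells expressing force-coupled D1 were plated overnight at 30 C, dye-loaded for calcium, and read kinetically. Compounds were pinned in, then an EC80 dopamine challenge followed after 180 s to reveal antagonism.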

Test [4] in a line: Validation screen for small molecules that induce genotoxicity in human embryonic kidney (HEK293T) cells expressing luciferase-tagged ELG1 (AID 493106). Further: potency means the concentration at half of the fitted maximal effect. The gist of the method:
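HEK293T cells expressing luciferase-tagged ELG1 were exposed to compound or DMSO vehicle for 16 hr at 37 °C, 5% CO2. Genotoxic stress raises ELG1 levels, so increased luciferase signal after ONE-Glo addition and 30 min at room temperature marks hits.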

Test [5] has as its target ATPase family AAA domain-containing protein 5 (Homo sapiens) (UniProt Q96QE3). The test is described as follows: Validation screen for small molecules that inhibit ELG1-dependent DNA repair in human embryonic kidney (HEK293T) cells expressing luciferase-tagged ELG1 (AID 493107). Further: nearly all actives have a fitted effect of over 70% in size. Further: potency means the concentration at half of the fitted maximal effect. The gist of the method: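 HEK293T cells expressing luciferase-tagged ELG1 were co-treated with 5-fluorouridine and compound or DMSO for 16 hr at 37 °C, 5% CO2. Luciferase activity was then read with ONE-Glo after 30 min at room temperature; suppressed signal indicates blocked ELG1 function.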

Test [6] can be described thus: Nrf2 qHTS screen for inhibitors: Validation (AID 493153; active means well fitted inhibition curve with a large enough effect in the main read-out, with a control signal flat, not every such curve was filed as active; further: potency means the concentration at half of the fitted maximal effect). To be noted: Potency: luciferase luminescence; viability change: measured here: cytotoxicity max response. Put shortly:
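A549 cells carrying an ARE-driven firefly luciferase reporter, in 5% FBS OPTI-MEM, were treated with compounds in concentration-response for 18-24 h at 37°C. Viability was read by CellTiter-Fluor fluorescence, then Nrf2 activity by luciferase luminescence.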
For orientation: Quantitative high-throughput screening tests each substance at several concentrations.

Test [7] can be described thus: qHTS for Inhibitors of Cell Surface uPA Generation: Validation Assay (AID 493164).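 Further: RAW 264.7 macrophage cells exposed to compound for 18 h; 0% is about no effect.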 The gist of the method:
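RAW 264.7, 4000 cells/well, o/n plating; cpd 7-pt 1:5 dilution 2.45 nM–38.3 uM final; 18 h, 37 C/5% CO2; ATP-Lite, 5 s luminescence exposure.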

The target of test [8] is Peptidyl-prolyl cis-trans isomerase NIMA-interacting 1 (Homo sapiens) (UniProt Q13526). The test is described as follows: qHTS Validation Assay to Find Inhibitors of Pin1 (AID 504536; active means well fitted inhibition curve with a large enough effect in the polarisation, with a control signal flat, not every such curve was filed as active; the % refers to the polarisation;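 further: 0% = full Pin1 enzyme wells and -100% = no-enzyme wells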). The gist of the method:
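Fluorescence polarization competition: compounds (titration) displace HiFluor-488-labeled Pin1-1b peptide from Pin1 (0.3 uM final) in pH 7.5 HEPES buffer with DTT, 10 min at room temperature; %Activity normalized to no-enzyme wells, curves fitted.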

Test [9] deals with Phosphoglycerate kinase, glycosomal (Trypanosoma brucei brucei) (UniProt P07378). Description: qHTS Validation Assay to Find Inhibitors of Phosphoglycerate Kinase (AID 504547).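 Further: control wells lack PGK and mark full inhibition.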 Put shortly:
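PGK activity was coupled to GAPDH (100nM final), which generates the unstable substrate 1,3-bisphosphoglycerate in-well. Reactions ran 60 minutes at room temperature in 100mM TEA pH 7.6, 5mM MgCl2, 0.01% Tween-20, then Kinase-Glo Plus luminescence was read.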

In test [10] the target is phosphoglycerate mutase (Leishmania major) (UniProt Q4Q090). The test is described as follows: qHTS Validation Assay to Find Inhibitors of Phosphoglycerate Mutase (AID 504548). Further: series mostly up to about 58 µM; on the % scale 0 is the no-effect control and ±100 the full control effect. Particulars: Potency: inhibition qHTS. Put shortly:
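Lm PGAM 1.25nM final; 100 mM TEA pH 7.6, 5 mM MgCl2, 0.01% Tween-20; 45 min RT; Kinase-GloPlus, 10 min; end-point luminescence. Enzyme-free wells as negative controls.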

Test [11] concerns the target Thyrotropin receptor (Homo sapiens) (UniProt P16473). The test is described as follows: qHTS Assay for Antagonists of the Thyroid Stimulating Hormone Receptor (AID 488980). Further: series mostly up to about 58 µM; 0% is about no effect. The gist of the method:
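Inhibition of cAMP raised by EC80 TSH (4 nM final) was read by HTRF, with lysate cAMP competing against cAMP-d2 for cryptate antibody after 30 min at room temperature. The cells were transfected HEK293 held in phosphodiesterase inhibitor RO 20-1724 at 70 uM.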

Test [12] has as its target Galactokinase (Homo sapiens) (UniProt P51570). The test is described as follows: qHTS Validation Assay for Inhibitors of Human Galactokinase (GALK) (AID 493189). Further: 0% is about no effect. Put shortly: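 Inhibition was measured as remaining ATP, detected by luciferase luminescence after a 1 h room-temperature reaction. Final conditions: 5 nM GALK, 100 uM galactose, 35 uM ATP, pH 8.0 HEPES buffer.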

Test [13] can be described thus: Validation screen for small molecules that induce DNA re-replication in SW480 colon adenocarcinoma cells (AID 504364). Further: 0% is about no effect. The gist of the method:
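SW480 cells seeded at 250 per well were exposed to compound or DMSO for 48 hr at 37 C, 5% CO2, then stained with Hoechst for 40 min. DNA content per nucleus was imaged (405 nm ex, 500-530 nm em).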

The target of test [14] is Ubiquitin carboxyl-terminal hydrolase 1 (Homo sapiens) (UniProt O94782). The test is described as follows: Inhibitors of USP1/UAF1: Pilot qHTS (AID 504865). Further: nearly all actives have a fitted effect of over 35% in size. Further: potency means the concentration at half of the fitted maximal effect. Put shortly:
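Deubiquitinase activity followed as kinetic rhodamine fluorescence release from 150 nM Ub-Rho. 1 nM USP1/UAF1 with compound, after 15 min room-temperature preincubation, in HEPES pH 7.8 buffer containing TCEP, EDTA, BSA and Tween-20.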

The nature of test [15]: qHTS for Inhibitors of ATXN expression: Validation of Cytotoxic Assay (AID 588349). Further: on the % scale 0 is the no-effect control and ±100 the full control effect. The gist of the method: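 HEK293 cells were dosed with titrated compounds for 72 hr at 37 degrees C. Viability was read by CellTiter Glo luminescence, with intracellular ATP as the marker of cell survival.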
In test [16] the target is ATP-dependent 6-phosphofructokinase (Trypanosoma brucei brucei) (UniProt O15648). Description: qHTS Assay to Find Inhibitors of T. brucei phosphofructokinase: hit validation (AID 492961). Further: series mostly up to about 51 µM; on the % scale 0 is the no-effect control and ±100 the full control effect. The gist of the method: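 Luminescence from ADP-Glo reports ADP generated as T. brucei PFK (1.25 nM) phosphorylates 0.5 mM fructose-6-phosphate using 0.1 mM ATP. Reactions ran 45 min at room temperature, pH 8.0.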

Test [17] is described as follows: qHTS for Inhibitors of ATXN expression: Validation (AID 588378). Further: series mostly up to about 57 µM; on the % scale 0 is the no-effect control and ±100 the full control effect; nearly all actives have a fitted effect of over 75% in size. Put shortly: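 Luciferase luminescence (Bright-Glo) from an ATXN2-FFLuc HEK293 line after 24 h compound exposure at 37 °C, preceded by a CellTiter-Fluor fluorescence viability read. Serial dilutions of a reference ATXN2 inhibitor and a luciferase inhibitor served as controls.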
The target of test [18] is Transient receptor potential cation channel subfamily V member 1 (Homo sapiens) (UniProt Q8NER1). The test is described as follows: HTS Assay for Compounds that Act as Enhancers of the Vanilloid Receptor 1 (AID 488979). Further: 0% is about no effect. Put shortly:
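TRPV1 cells loaded with Fluo-8 calcium dye; compound added and Ca2+ signal (ex 480/em 520 nm) followed 3 min, then capsaicin at EC20 added and read 2 more min to detect enhancement.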

Test [19] deals with Thyrotropin-releasing hormone receptor (Homo sapiens) (UniProt P34981). The test is described as follows: qHTS for Small Molecule Agonists and Allosteric Enhancers of Human TRH Receptor: Validation Screen for Agonists (AID 493127;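 active means calcium activation more than 3 SD above the typical response in the agonist read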;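 further: intracellular calcium rise by fluo-8 fluorescence before TRH EC20 addition; 0% is about no effect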). To be noted: TRH receptor agonist cell assay; at 2 µM; stronger effect = higher value. Put shortly: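 TRHR-expressing cells were plated overnight in serum-containing medium, then loaded with fluo-8 calcium dye at room temperature for 30 min–1.5 h. After a 10 s baseline, compound was pin-transferred and calcium fluorescence (ex 480/em 530) read kinetically for agonist response.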
Sequence of Thyrotropin-releasing hormone receptor (Homo sapiens) (P34981 whole entry, looked up): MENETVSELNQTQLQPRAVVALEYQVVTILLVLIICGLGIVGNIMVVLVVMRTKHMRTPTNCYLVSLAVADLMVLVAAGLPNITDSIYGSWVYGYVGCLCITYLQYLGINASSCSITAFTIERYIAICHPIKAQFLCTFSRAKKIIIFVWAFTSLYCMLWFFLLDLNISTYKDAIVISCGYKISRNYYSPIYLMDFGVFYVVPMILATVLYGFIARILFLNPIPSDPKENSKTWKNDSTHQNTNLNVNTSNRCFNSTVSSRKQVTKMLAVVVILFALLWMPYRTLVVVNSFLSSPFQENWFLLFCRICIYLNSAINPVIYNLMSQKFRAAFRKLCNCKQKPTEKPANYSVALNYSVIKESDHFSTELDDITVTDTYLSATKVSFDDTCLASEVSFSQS

Results filed as inconclusive are left out. Calls of active or inactive are those of the source. Unless noted, the call rests on the fitted dose curve; in most records, active means well fitted curve in the direction sought with a large enough effect; inconclusive means small, poorly fitted or top-dose-only effect, or another doubt; inactive means no such curve, though single readings can be large; an effect the other way counts as inactive or inconclusive.

Sequence of Thyrotropin receptor (Homo sapiens) (P16473 whole entry, looked up): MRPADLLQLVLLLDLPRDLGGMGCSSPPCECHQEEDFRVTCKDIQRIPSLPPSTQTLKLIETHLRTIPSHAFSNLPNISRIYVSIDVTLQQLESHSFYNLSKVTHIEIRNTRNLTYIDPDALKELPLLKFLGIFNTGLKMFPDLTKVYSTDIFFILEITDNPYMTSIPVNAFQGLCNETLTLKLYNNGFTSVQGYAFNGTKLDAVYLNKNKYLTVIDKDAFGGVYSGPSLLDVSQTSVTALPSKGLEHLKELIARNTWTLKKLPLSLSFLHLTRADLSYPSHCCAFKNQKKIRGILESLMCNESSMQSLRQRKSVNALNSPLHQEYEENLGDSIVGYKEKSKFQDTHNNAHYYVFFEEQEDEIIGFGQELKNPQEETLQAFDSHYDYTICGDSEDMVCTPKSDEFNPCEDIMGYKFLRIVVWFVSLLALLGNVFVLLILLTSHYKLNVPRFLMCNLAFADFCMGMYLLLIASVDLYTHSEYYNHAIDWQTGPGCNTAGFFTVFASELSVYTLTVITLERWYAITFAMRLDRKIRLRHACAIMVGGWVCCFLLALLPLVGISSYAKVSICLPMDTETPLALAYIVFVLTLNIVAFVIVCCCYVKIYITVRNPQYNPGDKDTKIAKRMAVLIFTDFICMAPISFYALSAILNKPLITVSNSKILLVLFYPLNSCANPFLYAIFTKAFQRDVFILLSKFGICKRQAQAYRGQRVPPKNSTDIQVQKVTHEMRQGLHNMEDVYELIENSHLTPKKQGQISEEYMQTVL
Sequence of D(1A) dopamine receptor (Homo sapiens) (P21728 whole entry, looked up): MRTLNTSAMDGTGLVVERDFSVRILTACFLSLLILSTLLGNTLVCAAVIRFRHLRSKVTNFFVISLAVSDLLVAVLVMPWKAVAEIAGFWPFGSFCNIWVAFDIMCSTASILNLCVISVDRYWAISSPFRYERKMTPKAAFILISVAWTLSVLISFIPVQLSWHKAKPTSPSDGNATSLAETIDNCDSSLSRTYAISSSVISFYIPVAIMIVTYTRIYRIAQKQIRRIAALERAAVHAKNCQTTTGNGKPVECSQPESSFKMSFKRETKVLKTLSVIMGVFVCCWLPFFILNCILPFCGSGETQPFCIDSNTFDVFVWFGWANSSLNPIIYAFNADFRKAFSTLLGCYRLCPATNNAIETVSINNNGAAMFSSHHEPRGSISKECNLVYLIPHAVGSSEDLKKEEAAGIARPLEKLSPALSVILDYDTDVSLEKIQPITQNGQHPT
Sequence of phosphoglycerate mutase (Leishmania major) (Q4Q090 1-553): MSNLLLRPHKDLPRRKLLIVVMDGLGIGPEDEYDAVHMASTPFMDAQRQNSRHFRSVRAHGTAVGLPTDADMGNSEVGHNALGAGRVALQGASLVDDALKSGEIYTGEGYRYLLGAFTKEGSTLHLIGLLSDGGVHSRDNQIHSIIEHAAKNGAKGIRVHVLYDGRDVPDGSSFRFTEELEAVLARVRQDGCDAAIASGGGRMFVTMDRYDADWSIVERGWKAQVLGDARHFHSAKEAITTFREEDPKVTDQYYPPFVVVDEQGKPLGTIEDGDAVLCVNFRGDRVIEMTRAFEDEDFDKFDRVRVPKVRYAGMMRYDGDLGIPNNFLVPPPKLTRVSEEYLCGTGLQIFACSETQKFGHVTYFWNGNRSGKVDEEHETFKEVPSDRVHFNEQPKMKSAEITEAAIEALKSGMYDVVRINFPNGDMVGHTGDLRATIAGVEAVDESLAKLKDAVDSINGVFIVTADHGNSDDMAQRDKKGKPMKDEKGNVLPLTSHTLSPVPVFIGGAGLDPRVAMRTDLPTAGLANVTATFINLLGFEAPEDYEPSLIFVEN
Sequence of ATPase family AAA domain-containing protein 5 (Homo sapiens) (Q96QE3 whole entry, looked up, the tested form may be a part): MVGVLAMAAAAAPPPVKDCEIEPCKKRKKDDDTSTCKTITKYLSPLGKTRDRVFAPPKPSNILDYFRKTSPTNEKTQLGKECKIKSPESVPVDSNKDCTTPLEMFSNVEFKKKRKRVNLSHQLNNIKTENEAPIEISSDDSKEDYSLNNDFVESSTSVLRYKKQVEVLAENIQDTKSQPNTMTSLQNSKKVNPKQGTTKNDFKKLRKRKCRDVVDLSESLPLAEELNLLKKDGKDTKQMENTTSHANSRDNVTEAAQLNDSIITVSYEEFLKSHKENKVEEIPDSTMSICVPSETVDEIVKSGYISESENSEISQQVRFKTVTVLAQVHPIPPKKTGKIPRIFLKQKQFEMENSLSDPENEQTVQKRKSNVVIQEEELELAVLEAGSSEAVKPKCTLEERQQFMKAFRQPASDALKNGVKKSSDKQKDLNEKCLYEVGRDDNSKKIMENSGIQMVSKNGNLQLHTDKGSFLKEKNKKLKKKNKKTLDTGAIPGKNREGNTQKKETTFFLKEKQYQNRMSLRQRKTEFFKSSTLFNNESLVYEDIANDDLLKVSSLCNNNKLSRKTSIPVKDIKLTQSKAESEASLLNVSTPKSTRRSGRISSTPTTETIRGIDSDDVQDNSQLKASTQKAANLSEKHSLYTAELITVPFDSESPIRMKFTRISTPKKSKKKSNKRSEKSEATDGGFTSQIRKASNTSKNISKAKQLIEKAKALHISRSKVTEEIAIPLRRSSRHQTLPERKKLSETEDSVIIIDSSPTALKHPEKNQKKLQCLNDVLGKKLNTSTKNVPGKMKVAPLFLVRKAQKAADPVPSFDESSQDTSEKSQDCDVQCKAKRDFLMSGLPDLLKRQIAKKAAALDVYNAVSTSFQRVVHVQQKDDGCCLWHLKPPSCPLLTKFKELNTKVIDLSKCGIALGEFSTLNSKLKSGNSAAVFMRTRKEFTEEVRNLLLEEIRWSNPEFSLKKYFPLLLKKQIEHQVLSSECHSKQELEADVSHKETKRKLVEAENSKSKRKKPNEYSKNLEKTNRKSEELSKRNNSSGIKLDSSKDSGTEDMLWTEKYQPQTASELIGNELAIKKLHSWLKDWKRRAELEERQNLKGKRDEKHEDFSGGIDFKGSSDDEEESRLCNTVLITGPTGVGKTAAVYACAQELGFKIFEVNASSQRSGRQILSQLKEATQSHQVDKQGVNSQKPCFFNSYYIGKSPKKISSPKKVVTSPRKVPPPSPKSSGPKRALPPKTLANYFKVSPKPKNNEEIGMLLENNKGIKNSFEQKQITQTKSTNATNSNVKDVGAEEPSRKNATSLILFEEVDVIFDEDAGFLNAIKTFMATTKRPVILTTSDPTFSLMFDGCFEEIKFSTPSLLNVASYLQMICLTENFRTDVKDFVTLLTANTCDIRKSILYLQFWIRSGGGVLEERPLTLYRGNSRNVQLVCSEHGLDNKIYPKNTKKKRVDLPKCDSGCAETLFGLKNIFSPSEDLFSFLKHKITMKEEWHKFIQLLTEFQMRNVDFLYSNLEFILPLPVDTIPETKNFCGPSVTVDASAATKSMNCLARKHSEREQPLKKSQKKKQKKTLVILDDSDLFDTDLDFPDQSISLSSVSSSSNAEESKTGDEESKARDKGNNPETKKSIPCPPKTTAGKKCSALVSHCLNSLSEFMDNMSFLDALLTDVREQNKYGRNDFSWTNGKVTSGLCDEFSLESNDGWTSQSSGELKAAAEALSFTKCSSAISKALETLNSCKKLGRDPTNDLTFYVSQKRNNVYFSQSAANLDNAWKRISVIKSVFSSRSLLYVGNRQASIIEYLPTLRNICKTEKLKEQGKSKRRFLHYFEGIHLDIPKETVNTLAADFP
Sequence of Ubiquitin carboxyl-terminal hydrolase 1 (Homo sapiens) (O94782 whole entry, looked up): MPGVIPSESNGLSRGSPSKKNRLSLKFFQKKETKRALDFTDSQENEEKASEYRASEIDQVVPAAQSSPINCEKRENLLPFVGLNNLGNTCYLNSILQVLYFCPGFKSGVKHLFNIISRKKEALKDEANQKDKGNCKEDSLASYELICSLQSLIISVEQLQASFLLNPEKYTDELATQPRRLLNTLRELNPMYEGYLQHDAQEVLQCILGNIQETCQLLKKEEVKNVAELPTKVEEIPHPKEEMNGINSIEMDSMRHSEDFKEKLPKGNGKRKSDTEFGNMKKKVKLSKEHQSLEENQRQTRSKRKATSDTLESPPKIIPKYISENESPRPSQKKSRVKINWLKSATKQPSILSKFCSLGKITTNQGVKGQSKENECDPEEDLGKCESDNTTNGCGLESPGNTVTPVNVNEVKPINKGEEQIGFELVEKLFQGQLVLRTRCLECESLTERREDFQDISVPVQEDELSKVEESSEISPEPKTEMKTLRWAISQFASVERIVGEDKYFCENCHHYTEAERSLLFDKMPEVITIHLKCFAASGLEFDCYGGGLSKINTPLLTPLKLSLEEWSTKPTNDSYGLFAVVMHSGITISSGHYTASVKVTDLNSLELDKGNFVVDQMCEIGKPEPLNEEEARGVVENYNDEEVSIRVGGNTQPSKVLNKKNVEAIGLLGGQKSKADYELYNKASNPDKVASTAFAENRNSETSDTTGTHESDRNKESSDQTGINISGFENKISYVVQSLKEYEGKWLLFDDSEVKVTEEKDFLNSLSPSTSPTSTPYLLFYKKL
Sequence of Peptidyl-prolyl cis-trans isomerase NIMA-interacting 1 (Homo sapiens) (Q13526 whole entry, looked up): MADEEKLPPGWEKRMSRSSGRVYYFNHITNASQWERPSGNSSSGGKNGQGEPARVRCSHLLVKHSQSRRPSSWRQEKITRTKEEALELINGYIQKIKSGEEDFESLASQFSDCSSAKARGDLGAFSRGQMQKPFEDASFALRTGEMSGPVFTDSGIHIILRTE

For the compound `CC(C)(C)c1ccc(/C=C/C(=O)Nc2ccc3c(c2)OCCO3)cc1`, the Potency result in test [1], in test [2], in test [3], in [4], in test [8] and in test [9] was “inactive” throughout. The Potency entry in test [10] is “inactive”. Moreover, the Potency in test [5] is 18.3 µM (active); in [6], 10.3 µM (active). In test [6], the viability change was -12.9%. Further, the compound was called inactive in [7].
On to `CCCCCCCCCC(=O)NC(CN1CCOCC1)[C@H](O)c1ccccc1` (some centres undefined), for which the compound was called inactive in [11]. The Potency result in test [2], in test [3], in [4], in [5], in test [6] and in [12] was “inactive” each time. For the same compound, the Potency entry in test [13], in test [8], in [9], in [10], in [14] and in test [15] was “inactive” in each case. Further, in [6], the viability change is -4.61%.
For `CC(O)C(O)[C@H]1CNc2nc(N)[nH]c(=O)c2N1` (some centres undefined), the Potency result in test [1], in test [2], in test [3], in [4], in test [5] and in test [8] was “inactive” each time. Moreover, the Potency result in [9], in test [10], in test [14], in test [15] and in test [17] was “inactive” throughout. The compound was called inactive in test [16] and in [7].
With `CC1=C(/C=C/C(C)=C/C=C/C(C)=C\C(=O)O)C(C)(C)CCC1`, the outcome in [18] and in [7] was inactive. Moreover, the Potency entry in [1], in test [3], in test [4], in test [6], in test [12] and in test [13] was “inactive” throughout. In addition, the Potency entry in test [9], in [10], in test [14] and in [17] was “inactive” each time. In addition, the activation in test [19] is 0.75% (inactive). For the same compound, the viability change in test [6] amounted to 8.59%.
Consider `Nc1ccc2c3c(cccc13)C(=O)NC2=O`, for which the call in test [11] and in [7] was inactive. The figures for the Potency in test [1] and in [14] were 11.2 µM (active) and 25.1 µM (active), respectively. The Potency entry in test [3], in test [12], in test [13], in test [9], in test [10] and in test [15] was “inactive” throughout. Further, in test [17], the Potency result is “inactive”. Further, in test [19], the activation was 87.4% (active).
With `CCC1(O)CC2CN(CCc3c([nH]c4ccccc34)[C@@](C(=O)OC)(c3cc4c(cc3OC)N(C=O)C3[C@]45CCN4CC=C[C@@](CC)([C@@H](OC(C)=O)[C@]3(O)C(=O)OC)[C@H]45)C2)C1` (some centres undefined), the call in test [11] and in test [7] was inactive. The Potency result in test [1], in test [3], in test [12], in test [8], in test [10] and in [14] was “inactive” in each case. The Potency in test [4] was 0.92 µM (active). In [19], the activation is 0.188% (inactive).
With `CN(C)CCC(c1ccc(Br)cc1)c1ccccn1` (centres undefined), the outcome in test [18] and in test [7] was inactive. Also, the Potency entry in [1], in test [2], in test [3], in test [5], in test [6] and in [12] was “inactive” in each case. Further, the Potency result in [13], in test [8], in test [9], in test [10] and in test [14] was “inactive” in each case. For the same compound, the viability change in test [6] was found to be 3.82%.
As to `NCCNS(=O)(=O)c1cccc2c(Cl)cccc12`, the compound was classed as inactive in test [11] and in test [7]. The Potency result in [1], in test [2], in test [3], in test [4], in test [5] and in test [6] was “inactive” each time. The Potency entry in test [12], in test [13], in test [8], in test [10], in test [14] and in [15] was “inactive” each time. In test [19], the activation is 2.62% (inactive). For the same compound, in test [6], the viability change is -10.5%.
